In all, about 360,000 compounds went through this assay and about 2,400 (0.67%) were called active. No stated cut-off is given here; in the data, active means enhancement above about 30%; inactive means the rest. The full list was thinned out, with actives kept by preference.

Thyrotropin-releasing hormone receptor (Homo sapiens), sequence (P34981 whole entry, looked up): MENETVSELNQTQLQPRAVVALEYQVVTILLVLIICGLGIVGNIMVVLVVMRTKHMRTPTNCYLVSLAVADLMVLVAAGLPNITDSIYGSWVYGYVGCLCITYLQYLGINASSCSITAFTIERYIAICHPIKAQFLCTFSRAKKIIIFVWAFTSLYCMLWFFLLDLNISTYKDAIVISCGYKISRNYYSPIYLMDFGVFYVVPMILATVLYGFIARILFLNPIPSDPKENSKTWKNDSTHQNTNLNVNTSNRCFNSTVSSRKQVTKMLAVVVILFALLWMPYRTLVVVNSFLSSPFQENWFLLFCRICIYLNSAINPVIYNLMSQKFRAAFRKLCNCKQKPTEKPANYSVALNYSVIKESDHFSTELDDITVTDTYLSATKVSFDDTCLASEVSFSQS

The target in this test is Thyrotropin-releasing hormone receptor (Homo sapiens) (UniProt P34981). As to the kind of experiment: qHTS for Small Molecule Agonists and Allosteric Enhancers of Human TRH Receptor: Primary Screen for Enhancers. Further: 0% is about no effect. The settings on record: TRHR cells, fluo-8 calcium fluorescence, EC20 TRH enhancement; at 2 µM; stronger effect = higher value. An excerpt:
NIH Chemical Genomics Center [NCGC] NIH Molecular Libraries Probe Centers Network [MLPCN] MLPCN Grant: MH089816-01 Assay Submitter (PI): Marvin Gershengorn This project aims to identify small drug-like molecules that activate (agonists) the thyrotropin releasing hormone (TRH) receptor (TRHR) or enhance its TRH-stimulated activity (allosteric enhancers). TRHR, a drug-accessible cell surface receptor expressed in specific brain regions, and its ligand TRH have been implicated in several central nervous system disorders, including depression and anxiety. Small molecule TRHR agonists or allosteric enhancers that are metabolically stable and able to cross the blood-brain barrier might serve as probes to elucidate the roles of brain TRH receptors in animal models, and might be valuable as lead compounds for the development of drugs to treat patients with central nervous system disorders. Upon TRHR-Gq activation in TRHR cells, intracellular calcium is released from stores in the endoplasmic reticulum. […] This primary screen measures compound-induced enhancement of an EC20 stimulation of the receptor by its native ligand.
For the HTS assay freshly prepared cells are plated at a density of 2000/well in 3 ul of complete DMEM medium containing 10% serum in 1536-well plates and cultured over night at 37 C in a humidified incubator with 5% CO2. The next day, 2 ul of a no wash calcium dye (ABD Bioquest) was added to the cells and plates were incubated at room temperature for 1 hour. For the assay, assay plates were loaded into the FDSS kinetic plate reader. A 10 cycle (1 second/cycle) baseline measurement is taken and then the FDSS online 1536 pintool delivers 23 nl of compound library (as well as TRH controls) to the plate. The plate is measured for kinetically at 1 cycle/sec for 180 seconds and is considered to be the agonist portion of the assay (eg, compounds which activate a positive calcium response during this portion are flagged as potential agonists). Following the 180 second read, 1 ul of either an EC20 (positive modulation assay) is delivered by an onboard pipette head. Measurements are taken kinetically for an additional 180 seconds. TRHR FDSS Screening Protocol 1. Reagent, 3 uL 2000 cells/well 1536 TC treated Black plate in media containing 10% FCS 2. Time, 18 hours, 33.5C 5% CO2 (cells grown at 37C) 3. Reagent, 2 uL ABD fluo-8 Ca dye 4. Time, 30 min-1.5hrs hours, Room temp (6 plates/batch) 5. Detector, EX 480/EM 530C, FDSS 10 cycles baseline (1sec/cycle) 6. Compound, 23 nL of stock solution from library 7. Detector, EX 480/EM 530C, FDSS 230 cycles (1sec/cycle) Agonist mode 8. Compound, 1 ul EC20 of TRH made up in HEPES HBSS, 10 nM final 9. Detector, EX 480/EM 530C, FDSS 100 cycles (1sec/cycle) Potentiator mode
Consider `Cc1cc2c(s1)c1cnn(Cc3cc(F)c(Cl)cc3Cl)c(=O)c1n2C`, for which the enhancement is -6.51% (inactive).
For `CCC(=O)Nc1ccccc1C(=O)N1CCN(Cc2ccccc2)CC1` the value was 8.38% (inactive).
As for `CCCCOc1ccc(C(=O)Nc2cccc(-c3nc4ccccc4o3)c2C)cc1`, the enhancement is 36% (active).
With `O=C(c1ccccn1)c1ncc(C(F)(F)F)cc1Cl`, the enhancement was 1.39% (inactive).
`O=C(NCc1cccs1)c1cc(-c2ccccn2)nc2ccc(Br)cc12`: the enhancement was 30.5% (active).
Under `Cc1ccc(S(=O)(=O)c2nc(-c3cccs3)oc2NCc2cccnc2)cc1` stands -3.44% (inactive); under `CCc1ccc(NC(=O)c2cc3c(=O)n(Cc4cccnc4)ccc3nc2C)cc1`, 3.22% (inactive).
For `Cc1ccc(CCNC(=O)c2ccc3c(c2)nc2n3CCC(C)C2)cc1` (stereo unspecified), the enhancement was -2.39% (inactive).
On to `COc1ccccc1C(=O)NCc1nnc(SC(C)C(=O)Nc2nccs2)n1C` (stereo unspecified), for which the enhancement is -2.08% (inactive).
Regarding `CC(=O)N1CCCc2cc(S(=O)(=O)N3CCC(C(=O)NCc4ccc(C)cc4)CC3)ccc21`, the enhancement was 4% (inactive).
Under `Cc1cc(C)cc(NC(=O)NC2CCCCCCC2)c1` stands -4.13% (inactive); under `Cc1cccc(-c2nnc(SCC(=O)N3CCCc4ccccc43)o2)c1`, -6.5% (inactive).
For `O=C(NCCc1ccccc1)C1CC1`, the enhancement is -3.66% (inactive).
Under `CCOC(=O)c1c(NC(=O)Cc2coc3ccc(CC)cc23)sc2c1CCC2` stands -3.01% (inactive); under `COCC(C)NS(=O)(=O)c1ccc(N2CCCCS2(=O)=O)cc1` (stereo unspecified), 6.76% (inactive).
For `N#Cc1ccc(Oc2cc(C(F)(F)F)nc(-c3ccccn3)n2)cc1` the value was 55.8% (active).
As for `COc1cccc(CN(C)CC(=O)Nc2ccccc2C(=O)Nc2ccccc2)c1`, the enhancement is 2% (inactive).
Take `CN(C)c1ccc(Nc2c3c4c(cccc4n(C)c2=O)C(=O)c2ccccc2-3)cc1`: the enhancement was 30.8% (active).
As for `COc1cccc(C2/C(=C(/O)c3ccncc3)C(=O)C(=O)N2CCCN(C)C)c1` (stereo unspecified), the enhancement is 5.69% (inactive).
As to `CCc1ccccc1NC(=O)CSc1nc(C)c(C(=O)Nc2ccccc2)c(-c2ccc(Cl)cc2)c1C#N`, the enhancement was -0.268% (inactive).
`COc1cc(C(=O)NCC(=O)NCCSc2ccc(Br)cc2)cc(OC)c1OC`: the enhancement is 1.93% (inactive).
With `CCn1nnnc1SCC(=O)c1ccc(C)cc1C`, the enhancement is 7.37% (inactive).
Turning to `Cc1ccc(S(=O)(=O)N(CC(=O)Nc2ccc(Cl)cc2Cl)c2ccccc2C)cc1`, the enhancement is -0.851% (inactive).
Turning to `O=C(Nc1n[nH]c(C(F)(F)F)n1)c1cccs1`, the enhancement is -3.09% (inactive).
`CCOC(=O)C1CCN(C(=O)C2(NC(=O)Nc3cccc(F)c3)CCCCC2)CC1`: the enhancement was 34.3% (active).
Under `CCc1ccc(S(=O)(=O)Nc2ccc(C)c(NS(C)(=O)=O)c2)cc1` stands 2.33% (inactive).

Values taken from PubChem BioAssay AID493056 (National Center for Advancing Translational Sciences (NCATS), 2011).
